# Pin1 inh – qHTS Assay to Find Inhibitors of Pin1. Peptidyl-prolyl cis-trans isomerase NIMA-interacting 1 (Homo sapiens), Q13526. Pin1 FP peptide displacement, HiFluor488, 10 min. Potency, µM (series often up to 115 µM), usual class: inhibitors. hit rate 0.009% among 390,000. AID 504891, 2011; active = well fitted inhibition curve with a large enough effect in the polarisation, with a control signal flat, not every such curve was filed as active; inconclusive = small, poorly fitted or top-dose-only effect, or effect the other way, or a change in a side signal; inactive = no such curve, though single readings can be large or run the other way; the % refers to the polarisation
# Tb PGK inh – qHTS Assay to Find Inhibitors of Phosphoglycerate Kinase. PGK/GAPDH coupled, Kinase-Glo luminescence, 60 min. Potency, µM (series often up to 57.5 µM), hits mostly inhibitors. hit rate 0.043% among 380,000. AID 602233, 2012; note: nearly all actives have a fitted effect of over 60% in size
#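 Luminescent ATP detection (Kinase-Glo Plus) follows a 60-minute room-temperature incubation, with wells lacking PGK as controls. Buffer: 100 mM TEA (pH 7.6), 5 mM MgCl2, 0.01% Tween-20. Coupling enzyme GAPDH (100 nM final) supplies unstable 1,3-BPG in-well.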
# PI5P4Ka inh – qHTS for Inhibitors of phosphatidylinositol 5-phosphate 4-kinase (PI5P4K); max response, %; PI5P4Kalpha enzyme, ADP-Glo luminescence, 60 min; stronger effect = lower value; AID 652105, 2013; hit rate 1.2% among 330,000; Phosphatidylinositol 5-phosphate 4-kinase type-2 alpha (Homo sapiens), P48426; active = max response of -50% or lower; inconclusive = between -30% and -50%; inactive = -30% or higher; note: value at the top dose of about 77 µM
#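 Single end-point luminescence (ADP-Glo) quantified ADP from PI5P4Kalpha turnover; ATP 5 microM final, 1 h at RT, 0.1% CHAPS and 0.28 mM EGTA in HEPES pH 7.4.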
# Tb PFK inh – qHTS Assay to Find Inhibitors of T. brucei phosphofructokinase. ATP-dependent 6-phosphofructokinase (Trypanosoma brucei brucei), O15648. T. brucei PFK, ADP-Glo luminescence. Potency, µM (doses to about 57.5 µM), actives largely listed as inhibitors. hit rate 0.17% among 330,000; note: nearly all actives have a fitted effect of over 60% in size
#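 PFK 1.25 nM, F6P 0.5 mM, ATP 0.1 mM, 0.1 M TEA pH 8.0, 5 mM MgCl2, 0.01% Tween20, 0.1% BSA; 45 min RT. ADP-Glo readout. qHTS titration up to 57 uM; curves fitted, compounds curve-classed.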
# PI4K2A block – qHTS for small molecular inhibitors of PI4K2A; activity change, negative = inhibition, % at 76.9 µM; hit rate 0.13% among 420,000; purified PI4K2A, ADP-Glo luminescence, 1 h; stronger effect = lower value; Phosphatidylinositol 4-kinase type 2-alpha (Homo sapiens), Q9BTU6; in the data active = activity change below about -50%; inconclusive = mostly about -30% to -49%
# Target sequence (Q9BTU6 whole entry, looked up): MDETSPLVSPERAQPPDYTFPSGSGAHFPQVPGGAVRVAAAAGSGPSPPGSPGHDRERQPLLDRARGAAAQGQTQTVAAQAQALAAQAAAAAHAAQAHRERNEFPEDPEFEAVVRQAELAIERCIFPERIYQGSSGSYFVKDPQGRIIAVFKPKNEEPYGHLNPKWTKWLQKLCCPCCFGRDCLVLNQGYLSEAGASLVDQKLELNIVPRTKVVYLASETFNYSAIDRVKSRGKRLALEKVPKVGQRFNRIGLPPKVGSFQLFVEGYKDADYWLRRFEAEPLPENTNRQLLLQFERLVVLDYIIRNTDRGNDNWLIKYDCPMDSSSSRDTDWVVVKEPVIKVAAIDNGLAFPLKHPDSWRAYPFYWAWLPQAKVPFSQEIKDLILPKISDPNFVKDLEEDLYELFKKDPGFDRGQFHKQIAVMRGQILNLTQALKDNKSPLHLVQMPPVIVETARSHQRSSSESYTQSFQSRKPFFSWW
#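 ADP-Glo luminescence measured ADP generated by PI4K2A enzyme (4 ug/mL before mixing) with 1.2 mM PI substrate (pre-mix) and 300 microM ATP (pre-mix). Tris pH7.5 buffer with MgCl2, Triton X-100; 1 h reaction at ambient temperature.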
# A number is an active result; 0 = inactive; ? = inconclusive; - = no result shown. This excerpt belongs to a sample that is enriched for hits. Unless noted, calls come from the whole dose curve; as a rule, active = well fitted curve in the direction sought with a large enough effect; inconclusive = small, poorly fitted or top-dose-only effect, or another doubt; inactive = no such curve, though single readings can be large; an effect the other way counts as inactive or inconclusive.
SMILES,Pin1 inh,Tb PGK inh,PI5P4Ka inh,Tb PFK inh,PI4K2A block
COc1ccc2[nH]c3c(=O)n(Cc4ccc(C(=O)N5CCC(C(N)=O)CC5)cc4)c(=S)[nH]c3c2c1,?,0,-59,0,0
Cc1cn2c(N)c(C=C3C=C(Cl)C(=O)C(Cl)=C3)c(=O)nc2s1,?,0,-78,0,0
O=C(O)CSc1ncnc2scc(-c3ccc(Br)cc3)c12,0,0,-66.5,0,0
Cc1ccc(/C=C2\NC(=S)NC2=O)cc1[N+](=O)[O-],0,0,0,0,0
O=C(O)c1cc(S(=O)(=O)Nc2ccccc2C(=O)O)ccc1O,0,0,-54,0,0
COc1cc(/C=C2\S/C(=N/S(=O)(=O)c3ccccc3)NC2=O)c([N+](=O)[O-])cc1OC,?,0,-55,0,0
CCOc1ccc(C2C(C(=O)c3ccc(C)o3)=C(O)C(=O)N2c2nc(C)c(C(=O)OC)s2)cc1 (stereo not drawn),0,0,0,0,0
C/C(=N\NC(=O)c1ccc(NS(=O)(=O)c2cccs2)cc1)c1ccccc1,0,0,-52.7,0,0
Cc1cc(/C=C2/NC(=O)N(Cc3ccccc3F)C2=O)c(C)n1C,?,0,0,0,0
Cc1ccc(CNC(=O)COc2ccc(C)nc2[N+](=O)[O-])cc1,0,0,0,0,0
COc1ccc(CC(=O)NCC(c2cccs2)S(=O)(=O)c2ccc(Cl)cc2)cc1 (stereo not drawn),-,3.2µM,-,-,0
COc1cc(/C=C2\SC(=S)N(NS(=O)(=O)c3ccccc3)C2=O)ccc1O,0,0,-61,0,0
O=C1CSC(=S)N1/N=C/c1ccc(O)c(O)c1O,0,?,-95.3,?,0
CC1(C)CC(=O)C2=C(C1)NC(=S)C(C#N)C21CCCCC1 (stereo not drawn),0,0,-61.8,0,0
CN1CCCN(C(=O)C2CCCN(C(=O)c3ccc4c(c3)NC(=O)CS4)C2)CC1 (stereo not drawn),-,-,-,-,0
NNc1nccc(Nc2ccccc2C(=O)O)n1,0,0,-54,0,0
CC(=O)OC(C)OC(=O)C(C)c1ccc(-c2ccccc2)c(F)c1 (stereo not drawn),-,-,-,-,0
Cc1cc(O)c(C=O)c2c1C(=O)Oc1c(CO)c(O)c3c(c1O2)C(O)OC3=O (stereo not drawn),3.2µM,?,-84,24µM,-85
O=C1NC(=S)N/C1=C/c1cc([N+](=O)[O-])ccc1O,?,0,-61,0,0
O=C(CN1C(=O)C2CCCCN2C(=O)c2ccccc21)N1CCCC1 (stereo not drawn),-,-,-,-,0
CC1(OC(=O)c2cccs2)C(=O)C=C2C=C3CCCN3C=C2C1=O (stereo not drawn),?,?,-59.6,0,?
NCCCC[C@H]1NC(=O)[C@H](CCC(=O)O)NC(=O)c2cc([N+](=O)[O-])cc(I)c2OCC[C@@H](C(N)=O)NC1=O,14µM,?,?,0,0
COc1ccc(/C=C2\CC3(OC(=O)C4CCCC4)CCCN2C3)cc1 (stereo not drawn),-,-,-,-,0
CCOc1cc(/C=N/Nc2ccc(S(=O)(=O)Nc3ccccc3C(=O)O)cc2[N+](=O)[O-])cc(Cl)c1O,-,0,-69,-,0
CCc1cc2c(-c3ccccc3)cc(=O)oc2cc1OC(C)C(C)=O (stereo not drawn),0,0,0,?,0
SMILES,Pin1 inh,Tb PGK inh,PI5P4Ka inh,Tb PFK inh,PI4K2A block
Nc1ccc2c(c1)CN1C(=O)c3ccccc3C1=N2,-,-,-,-,0
Cc1ccc(S(=O)(=O)NN2C(=O)/C(=C/c3cccc(F)c3)SC2=S)cc1,?,0,0,0,0
Nc1ccn([C@@H]2O[C@H](CO)[C@@H](O)C2(F)F)c(=O)n1,-,-,-,-,0
O=C1NC(=S)SC1=Cc1ccccn1,-,-,?,-,0
CCN1CCN(C(=O)CCN(CC(C)C)c2nc(-c3cccs3)nc3ccccc23)CC1,0,-,-,-,-
CC(=O)Nc1cccc(-c2nc3ccccc3s2)c1,0,0,0,0,0
COc1ccc(C2c3c(n(CCCc4ccccc4)cnc3=N)Oc3ccc4ccccc4c32)cc1OC (stereo not drawn),0,-,-,-,-
Oc1ccc2ccccc2c1N=Nc1ccc(F)cc1,0,0,0,0,0
CC(NC(=O)Cn1ncc(Cl)c(Cl)c1=O)C12CC3CC(CC(C3)C1)C2 (stereo not drawn),?,0,-64,0,0

# Screens from PubChem.
